Reference: PubChem BioAssay (NCI)
About 83,000 compounds went through this panel and 20% of them were active in at least one assay; those are over-represented in the sample as a whole.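 Method: cells in 96-well plates; compound added at one concentration; 48 h incubation; percent growth measured; values under 10 scored active.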 Calls of active or inactive are those of the source.

system: HL-60(TB) leukemia; experiment: NCI-60 one-dose screen, 48 h (100 = growth as untreated, 0 = no growth, -100 = all killed); settings: 10 µM unless noted

Structure (SMILES)	growth
CC1=C(C(=O)c2ccccc2)C(c2cccc(Cl)c2Cl)n2c(nc3ccccc32)N1 (configuration not stated)	36.1% (inactive)
COc1ccc2[nH]cc(-c3nc(N)nnc3-c3cn(C)c4ncccc34)c2c1	15.1% (inactive)
COc1ccc(C2NC(=S)NC(C)=C2C(=O)OC(C)C)cc1OC (configuration not stated)	100% (inactive)
COc1ccc2[nH]c(O)c(N=NC(=O)Cn3c(-c4ccccc4)nc4cc(C)ccc43)c2c1	-50.8% (active)
Cc1cc(C)c2[nH]c(=O)c(C(c3nnnn3Cc3ccc4c(c3)OCO4)N3CCN(C)CC3)cc2c1 (configuration not stated)	129% (inactive)
CN1CCN(C(=O)Oc2cc3c(c4ccccc24)[C@H](CCl)CN3C(=O)c2cc3cc(OCCCN4CCC4)ccc3[nH]2)[C@H]2CSSC[C@H]21	-22.8% (active)
O=c1[nH]c2ccccc2cc1COc1ccc(Nc2nccc(-c3ccc(Cl)cc3)n2)cc1	95% (inactive)
COC(=O)C[C@](O)(CCCC(C)(C)O)C(=O)O[C@H]1C(OC)=C[C@@]23CCC(=O)N2CCc2cc4c(cc2[C@@H]13)OCO4	97.4% (inactive)
O=C1NC(=NC23CC4CC(CC(C4)C2)C3)N/C1=C\c1ccc2ncccc2c1	-11.2% (active)
CN1CCN(Cc2ccc(NC(=O)c3cncc(C#Cc4cnc5ccc(N[C@H]6CCOC6)nn45)c3)cc2C(F)(F)F)CC1	-54.4% (active)
COc1ccc2[nH]cc(-c3nnc(N)nc3-c3cn(C)c4ncc(Br)cc34)c2c1	35% (inactive)
COc1cc2c(c(OC)c1OC)C(=O)CC(c1cccc(NC(=O)c3cc([N+](=O)[O-])ccc3Cl)c1)O2 (configuration not stated)	34.1% (inactive)
